Assay outcomes deposited in PubChem by National Center for Advancing Translational Sciences (NCATS).
Only some compounds are listed: those with a hit (about 7.2% of all), similar ones and a draw of the others.
Lassa entry inh: inhibitors of Lassa virus binding or cell entry; Lassa virus pseudotype entry inhibition, cell reporter; actives 1.2% (n = 300,000); Potency, µM (highest dose often 37.9 µM), for the others: at the highest dose activity change, negative = inhibition, usual class: inhibitors; calls by dose curve; tested in HEK293 cells; further: nearly all actives have a fitted effect of over 50% in size
HCV inhibitor: blocks hepatitis C virus. actives 3.4% (n = 340,000). Huh7.5.1 HCVcc-Cre infection, luciferase reporter, 44 h. Potency, µM (top dose mostly 41.8 µM), for inactives: at the top dose activity change, negative = inhibition, actives largely listed as inhibitors. AID 651820
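Luciferase read-out (15 sec integration) after a 15 min room-temperature substrate step quantifies HCVcc-Cre infection. Cells, 1,000 per well, had compound added 4 h post-plating, then virus at ~0.5 moi, and were cultured 44 h.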
RE007 growth inh: less growth of the S. pombe RE007 Vpr strain; Potency, µM (series often up to 92.2 µM), for the others: top-dose activity change, negative = less growth, usual class: inhibitors; AID 651644; actives 0.21% (n = 360,000); S. pombe RE007 Vpr strain, BacTiter-Glo ATP luminescence, 24 h; active means well fitted falling curve with a large enough effect; inconclusive means small, poorly fitted or top-dose-only effect; inactive means no such curve, though single readings can be large or run the other way; further: nearly all actives have a fitted effect of over 50% in size
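Fission yeast strain RE007, carrying one chromosomally integrated HIV-1 vpr copy, was seeded at OD 0.01 in PMG+AL medium with 23 nL pinned compound. After 24 h at 30 °C and 99% humidity, viability was read by BacTiter-Glo luminescence.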
Sm TGR inh: blocks Schistosoma mansoni thioredoxin glutathione reductase; AID 485364; actives 3% (n = 360,000); Potency, µM (titrated, usually from 114 µM), for the others: top-dose activity change, negative = inhibition, usual class: inhibitors; purified TGR, DTNB reduction, TNB absorbance 405 nm; Q962Y6; further: nearly all actives have a fitted effect of over 60% in size
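Kinetic colorimetric format: TGR-catalysed, NADPH-driven DTNB reduction monitored via TNB absorbance. Enzyme dispensed at 20 nM; compound exposure 15 min at room temperature before reaction start.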
FMDV antiviral: blocks foot and mouth disease virus; AID 1159524; actives 1.2% (n = 410,000); Potency, µM (series often up to 57.9 µM), for inactives: at the top dose activity change, negative = inhibition, hits mostly inhibitors; FMDV antiviral cell-based qHTS; calls by dose curve; tested in HEK293T cells; further: read-out not given here; nearly all actives have a fitted effect of over 45% in size
MARV entry inh: blocks Marburg virus binding to or entry into cells | actives 1.8% (n = 300,000) | Potency, µM (highest dose often 37.8 µM), inactives show at the highest dose activity change, negative = inhibition, usual class: inhibitors | AID 540276 | Marburg virus pseudotyped entry inhibition, cell reporter; calls by dose curve; tested in HEK293 cells
The depositor's hits bear a star; ? = inconclusive; . = no result given; [ ] = another dose, or the depositor's remark. Unless noted, the call rests on the fitted dose curve; in most records, active means well fitted curve in the direction sought with a large enough effect; inconclusive means small, poorly fitted or top-dose-only effect, or another doubt; inactive means no such curve, though single readings can be large; an effect the other way counts as inactive or inconclusive. On the % scale 0 is the no-effect control and ±100 the full control effect; potency means the concentration at half of the fitted maximal effect.

SMILES	Lassa entry inh	HCV inhibitor	RE007 growth inh	Sm TGR inh	FMDV antiviral	MARV entry inh
CCOC(=O)/C(C#N)=C\C1=C(N2CCCC2)CC(C)(C)OC1	15%	-10%	?	-7%	-6%	-4%[46.1 µM]
COc1ccc(N2CSC3=C(C#N)C(c4cc(OC)c(OC)cc4OC)CC(=O)N3C2)c(OC)c1 (configuration not stated)	.	-8%	0%	6.3µM*	-24%	-7%
CCN(CC)c1ccc(NC(=O)c2c(C)nn(-c3ccc(F)cc3)c2-n2cccc2)c(C)c1	-10%[46.1 µM]	.	.	-6%	?	.
COc1cccc(CC(=O)Nc2ccc3nc(N4CCC(C)CC4)cc(C)c3c2)c1	-27%[46.1 µM]	.	.	-8%	-25%	-24%[46.1 µM]
CCOC(=O)C1=C(C)NC(C)=C(C(=O)OCC)C1c1c(F)c(F)c(F)c(F)c1F	16µM*	.	.	.	.	?
O=S(=O)(c1ccccc1)N1CCC(O)(CSc2ccc(Cl)cc2)CC1	?	3.5µM*	-13%	15%	?	?
COC(=O)[C@H](C)N1CC=CCOc2c(Cl)cc(Cl)cc2[S+]1(=O)[O-]	-4%[46.1 µM]	.	.	.	.	.
O=C(N/N=C/C(Cl)=C/c1ccccc1)c1ccccn1	?	8%	-19%	.	50%	?
CC(=O)c1c(C)[nH]c(C(=O)OCc2cccc(Cl)c2)c1C	?	11µM*	5%	-8%	-17%	?
O=C(c1ccc([N+](=O)[O-])o1)N1CCN(c2nc3c(F)cc(F)cc3s2)CC1	3%	0.56µM*	-4%	-26%	0%	?
O=C(CN1CCC(NC(=O)c2cccc(F)c2)CC1)Nc1ccc(Br)cc1	0%	10µM*	-1%	-14%	?	9%
O=C(NCCc1cccs1)C1CC(c2cccc(F)c2)=NO1 (configuration not stated)	.	3.5µM*	9%	4%	-3%	.
COc1cc(C(=O)NCc2cccnc2)ccc1OCC(=O)Nc1cccc(C(F)(F)F)c1	?	?	7%	-4%	11µM*	?
CCN(c1ccccc1)S(=O)(=O)c1cccc(C(=O)NCC(c2ccco2)N2CCCC2)c1 (configuration not stated)	5%	10µM*	-9%	?	-18%	?
CC(C)CN(C(=O)CSc1nnc(-c2cccs2)n1C1CC1)C1CCS(=O)(=O)C1 (configuration not stated)	.	.	-4%	.	-13%	.
CC(=O)[C@]12C[C@]3(C)CCCN(C(=O)N[C@@H]1c1ccccc1)C32 (some centres not stated)	?	.	.	.	.	10%[14.2 µM]
Cc1sc(N)nc1-c1ccc(Oc2ccccc2)cc1	.	14µM*	?	16%	53%	.
CC1(O)C(=O)C=C2C=C(c3ccc(C#N)cc3)OC=C2C1=O (configuration not stated)	?	.	.	.	.	7%[14.2 µM]
COc1ccc(-c2c(C)nn3c(NC4CCCC4)cc(C)nc23)cc1OC	.	10µM*	-2%	0%	?	.
CCOC(=O)/C(=C\c1ccc(Cl)cc1)c1nc2sc(C)c(C)c2c(=O)[nH]1	?	?	12%	?	10µM*	?
COc1ccc(CCNc2oc(COc3ccccc3F)nc2C#N)cc1	-11%	?	-2%	-16%	1%	5%
COc1ccc(N(C(=O)Cn2nnc3ccccc32)C(C(=O)NCc2ccccc2)c2ccc(F)cc2)cc1 (configuration not stated)	-3%[46.1 µM]	.	.	-2%	2%	-6%[46.1 µM]
Cc1cc(-c2csc(NC(=O)c3ccc(S(=O)(=O)N(C)C)cc3)n2)c(C)n1-c1ccccc1	?	?	-10%	-14%	32µM*	1.3µM*
CCn1cc2nc(SCC(=O)Nc3ccc(OC)c(OC)c3)n(Cc3ccc(Cl)cc3)c(=O)c2n1	5%[46.1 µM]	.	.	4%	7%	-2%[46.1 µM]
Cc1ccc2c(Cl)cc(Cl)c(OCC(=O)Nc3cc(S(=O)(=O)N(C)C)ccc3C)c2n1	?	2.5µM*	11%	-13%	?	4µM*
SMILES	Lassa entry inh	HCV inhibitor	RE007 growth inh	Sm TGR inh	FMDV antiviral	MARV entry inh
COCCN(C)Cc1cn(-c2ccc(F)cc2F)nc1-c1ccccc1C	?	-4%	-7%	5µM*	-13%	?
CCOCCc1nnc(NC(=O)C(=O)c2cc(C)n(-c3ccc(C)cc3C)c2C)s1	-17%[46.1 µM]	.	.	7%	-7%	?
CSc1nc(-c2ccco2)nn1C(=O)c1cccs1	?	12%	-12%	?	5%	11%
CN1CCN(C2=C(Cl)C(=O)c3ccccc3C2=O)CC1	?	7.1µM*	?	.	32µM*	?
COc1ccc(OC)c(-n2c(=O)c3ccccc3c3ccccc3c2=O)c1	-4%	32%	.	-4%	25µM*	-5%
COc1cccc(CN(C(=O)COc2ccc(Cl)c(C)c2)C2CCS(=O)(=O)C2)c1 (configuration not stated)	-8%[46.1 µM]	.	.	8%	0%	4%[46.1 µM]
CCCOc1ccccc1/C=C1\SC(N2CCCCC2)=NC1=O	?	10µM*	15%	-20%	17%	?
C=CCn1c(COc2ccccc2F)nnc1SCC(=O)Nc1cc2oc3ccccc3c2cc1OC	?	7.1µM*	2%	0%	-14%	?
O=C(/C=C/c1ccccc1Cl)c1ccc(O)cc1	-20%	6%	-5%	45µM*	13%	?
CC(CCCC(C)(C)O)NC(=O)c1cc(COc2ccc3ncccc3c2)on1 (configuration not stated)	?	5.6µM*	28%	.	?	-9%[46.1 µM]
O=C(Nc1ccc(N2CCCCCC2)cc1)c1cccc(S(=O)(=O)N2CCOCC2)c1	?	2.5µM*	-16%	-33%	?	?
O=C(Cn1cnc2onc(-c3ccc(F)cc3)c2c1=O)Nc1cccc(C(F)(F)F)c1	4%[46.1 µM]	.	.	-6%	?	.
CCCS(=O)(=O)c1nc(S(=O)(=O)c2ccc(C)cc2)c(NCc2ccccc2)s1	-25%[46.1 µM]	.	.	-1%	17%	?
Cc1c(C(=O)NCc2ccccc2)sc2nc3n(c(=O)c12)CCCCC3	-7%[46.1 µM]	.	.	?	21%	.
C[C@@H]1C=CCC(=O)N[C@@H](c2ccccc2)[C@H](C)C=CCC(=O)N[C@@H]1c1ccccc1	?	.	.	.	.	12%[14.2 µM]
Cc1c(C(=O)c2no[n+]([O-])c2C(=O)c2cnn(C)c2C)cnn1C	2%	?	-20%	?	40µM*	-2%
CC(C)CNC(=O)C1CCN(c2ccc(S(=O)(=O)N3CCOCC3)cc2[N+](=O)[O-])CC1	.	17%	-5%	10%	-25%	.
Cc1cccc(OCCNC(=O)c2cc(C3CC3)nc3c2cnn3C(C)C)c1	.	.	0%	.	0%	.
CC(C)N(CC#CC(O)(c1ccccc1)c1ccccc1)C(C)C	0%	3%	-9%	40µM*	-18%	?
O=C(c1cccc(F)c1)N1CCC[C@@]2(CCN(Cc3ccccc3)C2)C1	.	.	.	.	-7%	.
CCCCCCCC(=O)O[C@H](CC(=O)O)C[N+](C)(C)C	.	.	.	.	-19%	.
